Screening results: PubChem BioAssay, several laboratories
Mtb UGM inh – inhibitors of M. tuberculosis UDP-galactopyranose mutase. P9WIQ1. purified UGM, fluorescence polarization probe displacement. inhibition, % at 10 µM. 320,000 compounds, 0.06% hits. AID 504406; in the data active = inhibition above about 10%, passing the limit was not always enough
Target sequence (P9WIQ1 whole entry, looked up): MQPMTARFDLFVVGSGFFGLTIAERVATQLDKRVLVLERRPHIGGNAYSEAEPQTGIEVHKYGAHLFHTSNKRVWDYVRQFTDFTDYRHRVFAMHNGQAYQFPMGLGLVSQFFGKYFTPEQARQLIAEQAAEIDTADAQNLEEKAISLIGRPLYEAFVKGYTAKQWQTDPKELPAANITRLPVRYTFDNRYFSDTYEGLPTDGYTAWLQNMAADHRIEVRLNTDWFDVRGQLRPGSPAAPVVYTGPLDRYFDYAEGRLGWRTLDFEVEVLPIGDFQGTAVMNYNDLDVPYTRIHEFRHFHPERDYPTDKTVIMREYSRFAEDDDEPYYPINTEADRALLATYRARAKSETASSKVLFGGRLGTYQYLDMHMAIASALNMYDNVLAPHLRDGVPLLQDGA
Mtb FBA inh – inhibitors of M. tuberculosis fructose-bisphosphate aldolase. AID 588726. purified M. tuberculosis FBA, fluorescence read-out. inhibition, % at 1 µM. 360,000 compounds, 2.3% hits. P9WQA3;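 note: 0% = vehicle and 100% = reference inhibitor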
SSB-PriA inh – inhibitors of Klebsiella pneumoniae PriA binding to SSB C-terminal tail. inhibition, % at 33 µM. AlphaScreen SSBct-PriA binding, biotinylated peptide. 430,000 compounds, 0.6% hits; in the data active = inhibition mostly above about 37%, no sharp cut-off; inactive = mostly below about 20%;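 note: plate controls were negative control peptide for no effect and reference peptide for full effect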
Mtb bLac sens – beta-lactam sensitization of Mtb H37Rv; M. tuberculosis H37Rv growth with meropenem, percent inhibition; 330,000 compounds, 0.27% hits; inhibition, % at 25 µM; call rule not given here;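 note: growth measured after seven days incubation then overnight dye step; 0% = bacteria only wells and 100% = bacteria with antibiotic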
GDH-TPI counter-1 – counter-screen for M. tuberculosis FBA inhibitors: GDH-TPI coupled enzymes. GDH-TPI coupled enzyme counterscreen, NADH absorbance. inhibition, % at 4.8 µM. 360,000 compounds, 1.2% hits. AID 588335; in the data active = inhibition above about 30%;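 note: 0% = DMSO wells and 100% = wells lacking the enzyme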
Rv3671c inh – Rv3671c (M. tuberculosis) protease inhibition; 320,000 compounds, 0.048% hits; P9WHR9; AID 2606; inhibition, % at 5.96 µM; in the data active = inhibition above about 38%;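 note: extracellular domain of Rv3671c used as enzyme; 0% = enzyme with DMSO and 100% = no enzyme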
Mtb FBA confirm – Mtb FBA inhibition, confirmed | 5,600 compounds, 78% hits | AID 651616 | shares compounds with Mtb FBA inh | inhibition, % at 1 µM | purified M. tuberculosis FBA, fluorescence read-out;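 note: 0% = vehicle wells and 100% = reference inhibitor wells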
GDH-TPI counter-2 – counter-screen for M. tuberculosis FBA inhibitors: GDH-TPI coupled enzyme inhibition | shares compounds with Mtb FBA inh | GDH-TPI coupled enzyme counterscreen, fluorescence | inhibition, % at 1 µM | 5,600 compounds, 81% hits; in the data active = inhibition above about 10%
Active calls of the source: *. Most compounds without a hit are left out; they make up all but 3.2% or so of the library. Cut-off read from the data, not from the text of the source, unless noted: active = inhibition above about 27%; inactive = the rest.

CCOC(=O)NCC#CCOc1ccccc1C(N)=O was read as SSB-PriA inh -3.
Cc1ccc2c(CC(=O)Nc3ccccc3C#N)cc(=O)oc2c1 was read as SSB-PriA inh 4.
COc1ccc(C(=O)Nc2cc(C)nn2-c2nc3c(cnn3-c3ccc(C)cc3)c(=O)[nH]2)cc1 was read as SSB-PriA inh 0.
Screening Cc1c(OCC(=O)N[C@@H](Cc2ccccc2)C(=O)O)ccc2c1oc(=O)c1ccccc12 returned Mtb UGM inh 1, Mtb FBA inh 52*, SSB-PriA inh -9, Mtb bLac sens -3, GDH-TPI counter-1 12, Rv3671c inh -8, Mtb FBA confirm active and GDH-TPI counter-2 active.
Screening Cc1cc(NN=Cc2ccccc2O)nc(N2CCOCC2)n1 returned SSB-PriA inh 9.
`O=C(COc1ccc2c(c1)oc(=O)c1ccccc12)NCCCN1CCOCC1` gave Mtb UGM inh -3, Mtb FBA inh 98*, SSB-PriA inh 1, Mtb bLac sens -4, GDH-TPI counter-1 5, Rv3671c inh -3, Mtb FBA confirm 93* and GDH-TPI counter-2 78*.
For CCOC(=O)N1CCC(NC(=O)CSCc2nc(-c3ccc(C)cc3)oc2C)CC1 the results were Mtb UGM inh 0, Mtb FBA inh 51*, SSB-PriA inh 1, Mtb bLac sens 5, GDH-TPI counter-1 -2, Rv3671c inh -4, Mtb FBA confirm 21 and GDH-TPI counter-2 20*.
For CC1=NCCN1S(=O)(=O)c1cc([N+](=O)[O-])ccc1C the results were SSB-PriA inh -11.
Screening Cc1nc(CS(=O)(=O)c2ccc(Cl)cc2)cc(Sc2ccccc2Cl)n1 returned Mtb UGM inh 0, Mtb FBA inh 31*, SSB-PriA inh -17, Mtb bLac sens 8, GDH-TPI counter-1 3, Rv3671c inh -10, Mtb FBA confirm 110* and GDH-TPI counter-2 98*.
For O=C(C[n+]1ccccc1)N/N=C/c1cc(Br)cc(Br)c1O the results were Mtb UGM inh 2, Mtb FBA inh -6, Mtb bLac sens 19, GDH-TPI counter-1 2 and Rv3671c inh 19.
Screening Cc1ccccc1-n1c(CC2CCN(C(=O)[C@H](C)n3cccn3)CC2)n[nH]c1=O returned SSB-PriA inh -14.
Cc1cc2cc(C#N)c(NCCNC(=S)NCCCN3CCOCC3)nc2cc1C was read as Mtb UGM inh 0, Mtb FBA inh 40*, SSB-PriA inh 1, Mtb bLac sens 1, GDH-TPI counter-1 11, Rv3671c inh -3, Mtb FBA confirm active and GDH-TPI counter-2 active.
For c1csc(-c2cn3ccc4ccccc4c3n2)c1 the results were Mtb UGM inh 5, Mtb FBA inh 47*, SSB-PriA inh 2, Mtb bLac sens 82, GDH-TPI counter-1 5, Rv3671c inh -6, Mtb FBA confirm -4 and GDH-TPI counter-2 -2.
`CCN(C[C@H]1N[C@@](Cc2ccccc2)(C(=O)OC)[C@H]2C(=O)N(Cc3ccccc3)C(=O)[C@@H]12)S(=O)(=O)c1ccccc1` gave Mtb UGM inh -1, Mtb FBA inh -2, SSB-PriA inh -5, Mtb bLac sens -8, GDH-TPI counter-1 10 and Rv3671c inh -4.
CC(O)c1cc2c(cc1NC(=O)c1cnn3c1NC(c1ccco1)CC3C(F)(F)F)OCO2 (stereo not drawn) was read as Mtb UGM inh -2, Mtb FBA inh 48*, SSB-PriA inh -11, Mtb bLac sens 3, GDH-TPI counter-1 7, Rv3671c inh -8, Mtb FBA confirm 57* and GDH-TPI counter-2 55*.
Screening Cc1cccc(C=Nc2ccc3c4c(cccc24)CC3)c1O returned Mtb UGM inh -3, Mtb FBA inh 37*, SSB-PriA inh 2, Mtb bLac sens 0, GDH-TPI counter-1 -1, Rv3671c inh -14, Mtb FBA confirm 54* and GDH-TPI counter-2 55*.
For COc1cccc(/C=N/NC(=O)c2[nH]nc3c2CCc2ccccc2-3)c1 the results were Mtb UGM inh -4, Mtb FBA inh 0, SSB-PriA inh inactive, Mtb bLac sens 72, GDH-TPI counter-1 -1 and Rv3671c inh -31.
For Cc1c(C)c2ccc(OC(C)C(=O)N3CC[C@@]4(O)CCCC[C@H]4C3)c(C)c2oc1=O (stereo partly drawn) the results were Mtb UGM inh -2, Mtb FBA inh 69*, SSB-PriA inh -5, Mtb bLac sens 0, GDH-TPI counter-1 9, Rv3671c inh -4, Mtb FBA confirm 53* and GDH-TPI counter-2 41*.
COc1cccc2cc(C(=O)N3CCC(n4cc(-c5ccccc5)nn4)C3)oc12 (stereo not drawn) was read as SSB-PriA inh -6.
Screening Cc1cccc(NC(=O)NNC(=O)c2ccc3ccccc3c2O)c1 returned Mtb UGM inh 1, Mtb FBA inh 29*, SSB-PriA inh 4, Mtb bLac sens 7, GDH-TPI counter-1 6, Mtb FBA confirm 81* and GDH-TPI counter-2 59*.
